Measured values: PubChem BioAssay AID1159580 (chemical genetic matrix, 2015)
The whole screen tested about 5,500 compounds, of which about 2,000 (36%) were called active. Not shown: some 18% with an inconclusive outcome. No stated cut-off is given here; in the data, active means normalized growth mostly below about 0.91 (no sharp cut-off); inconclusive means no clear call, values can overlap the other calls; inactive means mostly above about 0.92. The list shows a part of the results.

Assay: chemical genetic growth profiling, strain panel (AID 1159580);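 further: tested at 20 µM; growth read once vehicle control cultures reached saturation at 30 °C; 1 = growth at the plate median or of vehicle wells; lower values mean less growth of the strain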
Conditions: growth OD

Measured: normalized growth

NCC(O)CC(=O)O (centres undefined)
inactive: S. cerevisiae deletion strains, locus YKL009W, strain mrt4, active compounds read low 0.991 | S. cerevisiae deletion strains, locus YKL068W, active compounds read low 0.999 | S. cerevisiae deletion strains, locus YKL085W, strain MDH1 (second series), active compounds read low 1 | S. cerevisiae deletion strains, locus YKL085W, strain MDH1, active compounds read low 1 | S. cerevisiae deletion strains, locus YKL160W, strain elf1, active compounds read low 1.02 | S. cerevisiae deletion strains, locus YKL190W, strain CNB1, active compounds read low 1.02 | S. cerevisiae deletion strains, locus YKR001C, strain vps1, active compounds read low 1 | S. cerevisiae deletion strains, locus YKR026C, strain gcn3, active compounds read low 0.959 | S. cerevisiae deletion strains, locus YKR091W, strain srl3, active compounds read low 0.974 | S. cerevisiae deletion strains, locus YLL001W, strain dnm1, active compounds read low 0.987 | S. cerevisiae deletion strains, locus YLL026W, active compounds read low 0.996 | S. cerevisiae deletion strains, locus YLL041C, strain sdh2, active compounds read low 1 | S. cerevisiae deletion strains, locus YLR027C, strain aat2, active compounds read low 0.97 | S. cerevisiae deletion strains, locus YLR039C, strain RIC1, active compounds read low 1.04 | S. cerevisiae deletion strains, locus YLR058C, strain SHM2, active compounds read low 1.02 | S. cerevisiae deletion strains, locus YLR102C, strain apc9, active compounds read low 1 | S. cerevisiae deletion strains, locus YLR113W, strain HOG1, active compounds read low 0.976 | S. cerevisiae deletion strains, locus YLR221C, strain rsa3, active compounds read low 1.01 | S. cerevisiae deletion strains, locus YLR258W, strain gsy2, active compounds read low 1 | S. cerevisiae deletion strains, locus YLR262C, strain YPT6 (second series), active compounds read low 1 | S. cerevisiae deletion strains, locus YLR262C, strain YPT6, active compounds read low 1.03 | S. cerevisiae deletion strains, locus YLR268W, strain sec22, active compounds read low 0.998 | S. cerevisiae deletion strains, locus YLR320W, strain mms22, active compounds read low 1 | S. cerevisiae deletion strains, locus YLR330W, strain CHS5, active compounds read low 1.01 | S. cerevisiae deletion strains, locus YLR342W, strain FKS1 (second series), active compounds read low 1.02 | S. cerevisiae deletion strains, locus YLR342W, strain FKS1, active compounds read low 0.968 | S. cerevisiae deletion strains, locus YLR357W, strain rsc2, active compounds read low 0.972 | S. cerevisiae deletion strains, locus YLR370C, strain arc18, active compounds read low 0.973 | S. cerevisiae deletion strains, locus YLR371W, strain rom2, active compounds read low 1 | S. cerevisiae deletion strains, locus YLR384C, strain iki3, active compounds read low 0.979 | S. cerevisiae deletion strains, locus YLR418C, strain cdc73, active compounds read low 0.988 | S. cerevisiae deletion strains, locus YML016C, strain PPZ1, active compounds read low 1.01 | S. cerevisiae deletion strains, locus YML032C, strain rad52, active compounds read low 1.01 | S. cerevisiae deletion strains, locus YML120C, strain ndi1, active compounds read low 0.994 | S. cerevisiae deletion strains, locus YML124C, strain tub3, active compounds read low 1 | S. cerevisiae deletion strains, locus YMR058W, strain fet3, active compounds read low 0.972 | S. cerevisiae deletion strains, locus YMR078C, strain ctf18, active compounds read low 1 | S. cerevisiae deletion strains, locus YMR125W, strain sto1, active compounds read low 0.958 | S. cerevisiae deletion strains, locus YMR129W, active compounds read low 0.978 | S. cerevisiae deletion strains, locus YMR205C, strain PFK2, active compounds read low 0.965 | S. cerevisiae deletion strains, locus YMR223W, strain ubp8, active compounds read low 1 | S. cerevisiae deletion strains, locus YMR231W, strain pep5, active compounds read low 0.968 | S. cerevisiae deletion strains, locus YMR263W, strain SAP30, active compounds read low 1.01 | S. cerevisiae deletion strains, locus YMR307W, strain GAS1, active compounds read low 0.988 | S. cerevisiae deletion strains, locus YNL067W, strain RPL9B, active compounds read low 1.01 | S. cerevisiae deletion strains, locus YNL071W, strain lat1, active compounds read low 0.981 | S. cerevisiae deletion strains, locus YNL128W, strain TEP1, active compounds read low 1.02 | S. cerevisiae deletion strains, locus YNL183C, strain NPR1, active compounds read low 0.931 | S. cerevisiae deletion strains, locus YNL209W, strain ssb2, active compounds read low 0.985 | S. cerevisiae deletion strains, locus YNL233W, strain BNI4, active compounds read low 1.04 | S. cerevisiae deletion strains, locus YNL248C, strain rpa49, active compounds read low 1.02 | S. cerevisiae deletion strains, locus YNL250W, strain rad50, active compounds read low 0.99 | S. cerevisiae deletion strains, locus YNL271C, strain bni1, active compounds read low 0.992 | S. cerevisiae deletion strains, locus YNL298W, strain CLA4, active compounds read low 0.992 | S. cerevisiae deletion strains, locus YNL307C, strain MCK1, active compounds read low 1.01 | S. cerevisiae deletion strains, locus YNL322C, strain KRE1 (second series), active compounds read low 0.958 | S. cerevisiae deletion strains, locus YNL322C, strain KRE1, active compounds read low 1.02 | S. cerevisiae deletion strains, locus YNR049C, strain mso1, active compounds read low 0.983 | S. cerevisiae deletion strains, locus YNR052C, strain pop2, active compounds read low 1 | S. cerevisiae deletion strains, locus YOL006C, strain TOP1, active compounds read low 0.988 | S. cerevisiae deletion strains, locus YOL012C, strain htz1 0.788 | S. cerevisiae deletion strains, locus YOL147C, strain pex11, active compounds read low 1 | S. cerevisiae deletion strains, locus YOR001W, strain rrp6, active compounds read low 1.02 | S. cerevisiae deletion strains, locus YOR061W, strain CKA2, active compounds read low 1.01 | S. cerevisiae deletion strains, locus YOR069W, strain VPS5, active compounds read low 1.01 | S. cerevisiae deletion strains, locus YOR070C, strain gyp1, active compounds read low 0.991 | S. cerevisiae deletion strains, locus YOR080W, strain dia2, active compounds read low 0.979 | S. cerevisiae deletion strains, locus YOR083W, strain WHI5, active compounds read low 1.03 | S. cerevisiae deletion strains, locus YOR106W, strain vam3, active compounds read low 0.978 | S. cerevisiae deletion strains, locus YOR136W, strain idh2, active compounds read low 1 | S. cerevisiae deletion strains, locus YOR144C, strain elg1, active compounds read low 0.999 | S. cerevisiae deletion strains, locus YOR184W, strain ser1, active compounds read low 1 | S. cerevisiae deletion strains, locus YOR231W, strain MKK1, active compounds read low 1.02 | S. cerevisiae deletion strains, locus YOR265W, strain rbl2, active compounds read low 0.989 | S. cerevisiae deletion strains, locus YOR270C, strain vph1, active compounds read low 0.987 | S. cerevisiae deletion strains, locus YOR290C, strain snf2, active compounds read low 0.938 | S. cerevisiae deletion strains, locus YOR316C, strain cot1, active compounds read low 1.01 | S. cerevisiae deletion strains, locus YPL051W, strain arl3, active compounds read low 1.02 | S. cerevisiae deletion strains, locus YPL078C, strain atp4, active compounds read low 0.998 | S. cerevisiae deletion strains, locus YPL106C, strain sse1, active compounds read low 0.985 | S. cerevisiae deletion strains, locus YPL240C, strain hsp82, active compounds read low 1 | S. cerevisiae deletion strains, locus YPL241C, strain CIN2, active compounds read low 1.01 | S. cerevisiae deletion strains, locus YPL256C, strain CLN2, active compounds read low 1.01 | S. cerevisiae deletion strains, locus YPR119W, strain clb2, active compounds read low 0.996 | S. cerevisiae deletion strains, locus YPR141C, strain kar3, active compounds read low 0.994 | S. cerevisiae deletion strains, locus YPR163C, strain tif3, active compounds read low 0.993 | S. cerevisiae deletion strains, locus YPR167C, strain met16, active compounds read low 0.995 | S. cerevisiae deletion strains, strain wtn01, active compounds read low 0.99 | S. cerevisiae strains, strain wild type, active compounds read low 1.02
